Usually inhibition stands for the drop in the measured response relative to a control, in per cent.

Inconclusive results are not listed. Calls of active or inactive are those of the source. Unless noted, no stated cut-off is given here; in the data, active means percent of DMSO control GFP below about 86%; inactive means the rest, inconclusive results apart.

The values that follow come from PubChem BioAssay.

A short description of assay [1]: rapamycin-like changes in RPL19A-GFP expression – cell-based, S. cerevisiae, multiplex flow cytometry, primary screen (AID 1862).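 Further: lower values mimic rapamycin by blocking the RPL19A rise seen in DMSO cells.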 The conditions noted are these: S. cerevisiae RPL19A-GFP strain, flow cytometry fluorescence, 3 h; at 10 µM; stronger effect = lower value.
The nature of assay [2]: TOR pathway GLN3 branch reporter MEP2-GFP changes – S. cerevisiae, multiplex flow cytometry, primary screen (AID 1867;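 active means GFP response, as percent of the DMSO control, above the screen-wide mean plus 3 SD, about 139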;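 further: median GFP channel fluorescence of barcode-gated MEP2-GFP cells measured by flow cytometry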). As to conditions: S. cerevisiae MEP2-GFP strain, 3 h, at 10 µM, stronger effect = higher value, 100% means same as DMSO wells. Background: In flow cytometry, cells or beads pass a laser one at a time.
Assay [3] in a line: TOR pathway RTG branch CIT2 reporter changes – S. cerevisiae, GFP fusion, multiplex flow cytometry, primary screen (AID 1870;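 active means percent response above a set limit, the screen-wide mean plus 3 SD, cut at about 130% in these data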;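 further: barcoded CIT2-GFP strain pooled with four other GFP strains with rapamycin as positive control; median GFP fluorescence per well over plate mean of DMSO wells so 100% = DMSO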). The conditions noted are these: S. cerevisiae CIT2-GFP expression, 3 h, at 10 µM, stronger effect = higher value.
Assay [4] in a line: TOR pathway LAP4-GFP level changes – S. cerevisiae, multiplex flow cytometry, primary screen (AID 1873;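 active means GFP signal, as percent of the solvent control, above the screen mean plus 3 SD, about 149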). As to conditions: S. cerevisiae LAP4-GFP expression, 3 h, at 10 µM, stronger effect = higher value.
Assay [5] can be described thus: yeast AGP1-GFP level changes, GLN3 branch – cell-based, multiplex flow cytometry, S. cerevisiae, primary screen (AID 1887;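 active means GFP signal above the screen-wide mean plus 3 SD, that is over about 124.5% of the solvent control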;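 further: AGP1-GFP fusion strain of S. cerevisiae within a five-strain barcoded multiplex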). The conditions noted are these: 3 h, at 10 µM, stronger effect = higher value.
Assay [6] is described as follows: reduced mouse 2C T cell binding to pMHC/ICAM-1 vesicles – MLPCN validation set, flow cytometry, LFA-1/ICAM-1 modulator project, pilot screen (AID 2523;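 active means response below a set limit, under 55% cells CD8-positive and vesicle-bound, and CD8 cells' 90th-percentile brightness under 279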;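 on vesicle binding response: mean PE anti-B7-1 fluorescence of CD8+ cells relative to row control; 100% = QL9-loaded vesicles with DMSO vehicle in the same plate row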). The conditions noted are these: 2C mouse CD8+ T cells, at 7 µM, stronger effect = lower value; double positive events: measured here: CD8+/vesicle+ event percentage.
For assay [7], the target named is Beta-adrenergic receptor kinase 1 (Homo sapiens) (UniProt P25098). In words: GRK2 binders displacing RNA aptamer, biochemical, validation, human GRK2, bead flow cytometry (AID 488806;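 active means aptamer binding inhibition above 30%, about 3 SD of noise from non-fluorescent compounds; inactive means inhibition at or below 30%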). As to conditions: bead-bound GRK2, FAM-aptamer displacement, at 10 µM, stronger effect = higher value.
Beta-adrenergic receptor kinase 1 (Homo sapiens), sequence (P25098 whole entry, looked up): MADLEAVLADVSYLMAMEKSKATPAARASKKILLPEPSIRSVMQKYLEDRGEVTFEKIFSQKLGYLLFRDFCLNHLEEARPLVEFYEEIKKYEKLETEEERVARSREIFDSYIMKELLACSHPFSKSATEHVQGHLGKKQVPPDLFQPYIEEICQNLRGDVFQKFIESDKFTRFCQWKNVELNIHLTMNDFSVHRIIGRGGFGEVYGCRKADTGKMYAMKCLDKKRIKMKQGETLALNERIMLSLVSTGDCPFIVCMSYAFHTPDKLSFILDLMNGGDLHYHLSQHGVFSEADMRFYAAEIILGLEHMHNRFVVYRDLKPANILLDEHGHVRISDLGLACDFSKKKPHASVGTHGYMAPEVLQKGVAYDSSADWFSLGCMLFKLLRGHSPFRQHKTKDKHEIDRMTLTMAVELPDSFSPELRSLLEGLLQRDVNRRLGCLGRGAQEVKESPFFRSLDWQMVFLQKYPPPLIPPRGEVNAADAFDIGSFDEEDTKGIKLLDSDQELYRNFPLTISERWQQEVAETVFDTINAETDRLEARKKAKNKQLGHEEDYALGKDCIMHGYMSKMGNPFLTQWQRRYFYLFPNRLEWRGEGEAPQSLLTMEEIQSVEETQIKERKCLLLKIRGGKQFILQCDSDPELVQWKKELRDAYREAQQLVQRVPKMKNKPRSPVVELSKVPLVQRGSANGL
Assay [8] addresses Beta-2 adrenergic receptor (Homo sapiens) (UniProt P07550). In words: agonist-induced loss of surface beta2AR – cell-based, FAP fluorogen, flow cytometry, validation set, pilot screen (AID 504459;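 active means percent response above 42, roughly 3 SD of non-fluorescent test compounds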;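 further: agonist-driven loss of surface beta2AR via internalization measured by FAP dye flow cytometry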). The conditions noted are these: Am2.2-beta2AR cells, at 10 µM, stronger effect = higher value.
In assay [9] the target is AP-2 complex subunit beta (Homo sapiens) (UniProt P63010). Briefly: beta-arrestin/AP2 interaction blockers – biochemical, validation set, GST-AP2 beads, flow cytometry, pilot screen (AID 504541;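 active means inhibition above 54%, about 3 SD of non-fluorescent compounds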;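 further: AP2 carries R879A mutation and is captured from E. coli lysate; bead-bound FITC arrestin peptide fluorescence measuring arrestin peptide binding to AP2; 0% = DMSO wells and 100% = excess unlabeled arrestin peptide control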). As to conditions: FITC arrestin peptide, at 10 µM, stronger effect = higher value, AP2 beta2 appendage fragment, R879A mutant.
AP-2 complex subunit beta (Homo sapiens), sequence (P63010 whole entry, looked up, the tested form may be a part, one chain of several): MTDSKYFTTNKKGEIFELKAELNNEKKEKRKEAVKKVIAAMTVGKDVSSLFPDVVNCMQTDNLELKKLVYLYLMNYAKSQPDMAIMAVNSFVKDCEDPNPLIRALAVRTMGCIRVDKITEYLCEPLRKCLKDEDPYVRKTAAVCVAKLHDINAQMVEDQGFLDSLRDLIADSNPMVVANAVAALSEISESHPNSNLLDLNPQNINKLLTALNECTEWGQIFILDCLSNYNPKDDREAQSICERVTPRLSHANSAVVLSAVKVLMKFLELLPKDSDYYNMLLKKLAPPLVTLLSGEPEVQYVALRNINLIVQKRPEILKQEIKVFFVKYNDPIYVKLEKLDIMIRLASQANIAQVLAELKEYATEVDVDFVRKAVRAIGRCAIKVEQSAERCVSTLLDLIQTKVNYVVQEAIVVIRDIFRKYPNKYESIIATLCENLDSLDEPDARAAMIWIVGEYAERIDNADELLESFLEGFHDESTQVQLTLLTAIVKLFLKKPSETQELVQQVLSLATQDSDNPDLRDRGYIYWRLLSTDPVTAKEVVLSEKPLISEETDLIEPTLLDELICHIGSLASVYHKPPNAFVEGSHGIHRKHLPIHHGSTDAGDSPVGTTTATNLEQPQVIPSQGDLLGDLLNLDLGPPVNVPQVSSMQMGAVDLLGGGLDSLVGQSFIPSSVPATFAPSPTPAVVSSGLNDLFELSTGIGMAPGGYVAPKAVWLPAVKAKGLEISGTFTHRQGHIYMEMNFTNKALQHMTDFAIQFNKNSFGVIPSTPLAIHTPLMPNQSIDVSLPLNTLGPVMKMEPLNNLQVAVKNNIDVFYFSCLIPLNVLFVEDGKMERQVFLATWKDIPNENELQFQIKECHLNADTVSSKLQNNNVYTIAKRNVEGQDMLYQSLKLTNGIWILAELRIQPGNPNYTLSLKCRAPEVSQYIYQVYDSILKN
The nature of assay [10]: cytosolic pH regulators acting via V-ATPase – S. cerevisiae, pHLuorin, HTS validation (AID 504600; in the data active means response above about 15%;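 further: plate controls were DMSO for no effect and reference compound for full effect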). As to conditions: V-ATPase proton transport, at 10 µM, stronger effect = higher value.
In assay [11] the test system is anti-desmoglein-3 scFv antibody binding to human DSG3. In words: blockers of pathogenic pemphigus antibody–desmoglein-3 binding – biochemical, validation compound set, bead-based, flow cytometry, pilot screen (AID 588368;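 active means binding below the plate cutoff, the plate median minus 3 SD, with a reading above zero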;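 further: signal is the median channel fluorescence of bead-bound GFP antibody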). The conditions noted are these: Protein G beads, DSG3-Fc, scFv-GFP binding, at 10 µM, stronger effect = lower value.
A short description of assay [12]: Nile Red efflux blockade in pump-expressing yeast – validation compound set, multiplex, phenotypic, pilot screen (AID 588506;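 active means efflux inhibition above 0.42, the validation set average plus 4 SD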;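 further: Nile Red retained in cells so higher fluorescence means more efflux inhibition; 0 = negative control wells and 1 = enniatin B 25 µM full block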). The conditions noted are these: S. cerevisiae pump-expressing triplex, Nile Red efflux flow cytometry; at 10 µM; stronger effect = higher value; the pumps come from Candida albicans.
Assay [13] concerns the target ATP-binding cassette sub-family B member 6 (Homo sapiens) (UniProt Q9NP58). Briefly: blockers of ABCB6-driven porphyrin uptake – K562-ABCB6 cells, flow cytometry, validation set, pilot screen (AID 588550;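 active means inhibition above the screen-wide mean plus 3 SD, about 51%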;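 further: 0% = DMSO wells and 100% = benzethonium chloride 70 µM positive control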). As to conditions: K562-ABCB6 porphyrin accumulation, 1 h, at 10 µM, stronger effect = higher value.
Assay [14] is described as follows: AML differentiation inducers, ER-HoxA9 marrow cells – cell-based, GFP/MAC1 double positive, flow cytometry, validation set, primary screen (AID 588685;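 active means differentiation response of at least 50%, scaled between solvent and reference control, from cells with both markers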;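 further: compound exposure lasts four days before antibody staining and flow analysis; 0% = DMSO wells and 100% = 5 µM fulvestrant positive control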). As to conditions: stronger effect = higher value, normalized: vehicle 0, fulvestrant 100.
Assay [15] deals with Integrin beta-1 (Homo sapiens) + Integrin alpha-4 (Homo sapiens) (UniProt P13612+P05556). In words: alpha4beta1 integrin LIBS antibody binding reduction – U937 cells, HUTS-21 mAb, flow cytometry, validation set, VLA-4 allosteric modulator project, pilot screen (AID 2674;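 active means inhibition above 50%, about 3 SD of the validation set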;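 further: antibody binding induced by the VLA-4 ligand LDV present at three times its Kd; 0% = LDV ligand with antibody and no compound and 100% = antibody without LDV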). The conditions noted are these: HUTS-21 LIBS mAb binding, at 6.7 µM, stronger effect = higher value, binding induced by LDV ligand.
Integrin beta-1 (Homo sapiens) + Integrin alpha-4 (Homo sapiens), sequence (P05556 whole entry, looked up): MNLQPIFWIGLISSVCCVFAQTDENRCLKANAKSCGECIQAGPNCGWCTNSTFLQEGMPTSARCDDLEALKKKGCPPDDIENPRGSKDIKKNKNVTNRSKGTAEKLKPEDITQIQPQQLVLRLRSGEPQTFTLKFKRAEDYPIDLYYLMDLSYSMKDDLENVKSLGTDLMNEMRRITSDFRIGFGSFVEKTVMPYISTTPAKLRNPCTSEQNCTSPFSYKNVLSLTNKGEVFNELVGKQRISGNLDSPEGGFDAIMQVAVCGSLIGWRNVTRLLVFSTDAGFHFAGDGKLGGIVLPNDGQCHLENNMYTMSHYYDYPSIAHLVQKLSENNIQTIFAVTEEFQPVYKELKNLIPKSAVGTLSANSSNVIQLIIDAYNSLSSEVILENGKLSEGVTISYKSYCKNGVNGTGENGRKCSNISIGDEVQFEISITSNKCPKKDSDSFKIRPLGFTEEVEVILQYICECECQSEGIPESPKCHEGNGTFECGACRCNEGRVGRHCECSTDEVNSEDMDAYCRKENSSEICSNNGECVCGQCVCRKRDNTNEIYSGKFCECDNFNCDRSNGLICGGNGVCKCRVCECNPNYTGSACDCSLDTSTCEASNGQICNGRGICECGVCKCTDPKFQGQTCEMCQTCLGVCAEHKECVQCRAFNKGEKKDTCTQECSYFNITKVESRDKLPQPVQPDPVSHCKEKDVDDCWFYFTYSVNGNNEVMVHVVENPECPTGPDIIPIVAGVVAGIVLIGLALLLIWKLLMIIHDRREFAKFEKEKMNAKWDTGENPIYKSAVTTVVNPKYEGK
Integrin beta-1 (Homo sapiens) + Integrin alpha-4 (Homo sapiens), sequence (P13612 whole entry, looked up): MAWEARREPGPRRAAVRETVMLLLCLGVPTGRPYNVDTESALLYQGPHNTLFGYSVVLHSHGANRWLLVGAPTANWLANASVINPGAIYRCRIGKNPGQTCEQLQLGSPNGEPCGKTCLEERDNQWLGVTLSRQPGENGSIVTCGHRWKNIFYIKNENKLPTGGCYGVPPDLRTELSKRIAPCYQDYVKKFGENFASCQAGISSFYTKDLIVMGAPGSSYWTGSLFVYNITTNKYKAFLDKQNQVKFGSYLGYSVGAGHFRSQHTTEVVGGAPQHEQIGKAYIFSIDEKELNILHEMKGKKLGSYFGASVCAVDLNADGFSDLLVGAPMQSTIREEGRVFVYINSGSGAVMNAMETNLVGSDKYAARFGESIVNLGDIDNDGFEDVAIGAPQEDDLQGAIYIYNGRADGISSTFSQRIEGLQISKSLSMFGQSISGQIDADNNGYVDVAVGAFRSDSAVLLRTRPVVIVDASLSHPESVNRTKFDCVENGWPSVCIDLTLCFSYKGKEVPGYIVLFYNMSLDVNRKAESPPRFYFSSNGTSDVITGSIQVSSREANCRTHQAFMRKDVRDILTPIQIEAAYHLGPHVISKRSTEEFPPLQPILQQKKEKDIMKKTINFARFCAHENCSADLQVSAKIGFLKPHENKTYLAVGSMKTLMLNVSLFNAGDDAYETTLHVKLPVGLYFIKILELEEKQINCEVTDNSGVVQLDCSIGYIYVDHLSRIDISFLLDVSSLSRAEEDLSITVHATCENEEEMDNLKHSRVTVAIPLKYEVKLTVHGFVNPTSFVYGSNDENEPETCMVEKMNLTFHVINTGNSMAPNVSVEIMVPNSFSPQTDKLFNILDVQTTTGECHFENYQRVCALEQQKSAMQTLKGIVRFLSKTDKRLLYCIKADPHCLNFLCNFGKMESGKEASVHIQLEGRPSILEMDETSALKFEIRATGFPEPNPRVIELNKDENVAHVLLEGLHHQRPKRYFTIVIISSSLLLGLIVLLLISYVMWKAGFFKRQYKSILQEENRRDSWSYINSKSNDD

Assay [16] can be described thus: hit retest on RPL19A-GFP reporter strain – cell-based, S. cerevisiae, flow cytometry, cherry picks, mother/daughter gates, confirmation (AID 2270;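 active means GFP response below 50% of the DMSO control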). As to conditions: 3 h, at 10 µM, stronger effect = lower value, 100 = same GFP as DMSO wells.
The nature of assay [17]: yeast TOR pathway reporter LAP4-GFP change – cell-based, cherry picks, flow cytometry, mother/daughter gates, confirmation (AID 2271;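 active means GFP response above 150% of the DMSO control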;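 further: ratio of sample to DMSO plate mean so 100% equals DMSO level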). As to conditions: S. cerevisiae LAP4-GFP strain, 3 h, at 10 µM, stronger effect = higher value, 100 means same as DMSO control.
Assay [18] in a line: TOR pathway reporter MEP2-GFP, retest of hits – S. cerevisiae, flow cytometry GFP, cherry picks, confirmation (AID 2272;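 active means GFP response above 150% of the DMSO control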;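 further: ratio of well signal to plate DMSO mean so 100% equals DMSO level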). The conditions noted are these: S. cerevisiae MEP2-GFP strain, 3 h, at 10 µM, stronger effect = higher value.
The nature of assay [19]: TOR pathway CIT2 reporter hit retest – S. cerevisiae, GFP fusion, cherry picks, mother/daughter gates, confirmation (AID 2274;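 active means GFP response above 150% of the DMSO level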). The conditions noted are these: S. cerevisiae CIT2-GFP strain, flow cytometry, 3 h, at 10 µM, stronger effect = higher value.
The nature of assay [20]: calorie-restriction mimetic ROS inhibitors, yeast – validation compound set, pilot screen (AID 2706;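 active means superoxide response below 65% of plate, a cut near 3 SD across the whole screen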;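 further: yeast exposed to compound for one week at 30 degrees C before staining; 100% = mean of all compound wells on the same plate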). As to conditions: S. cerevisiae aging, superoxide DHE fluorescence; at 10 µM, stronger effect = lower value.
Setting [21] is: measured here: daughter cell gate.
Where [22] appears, read: measured here: mother cell gate.

ATP-binding cassette sub-family B member 6 (Homo sapiens), sequence (Q9NP58 whole entry, looked up): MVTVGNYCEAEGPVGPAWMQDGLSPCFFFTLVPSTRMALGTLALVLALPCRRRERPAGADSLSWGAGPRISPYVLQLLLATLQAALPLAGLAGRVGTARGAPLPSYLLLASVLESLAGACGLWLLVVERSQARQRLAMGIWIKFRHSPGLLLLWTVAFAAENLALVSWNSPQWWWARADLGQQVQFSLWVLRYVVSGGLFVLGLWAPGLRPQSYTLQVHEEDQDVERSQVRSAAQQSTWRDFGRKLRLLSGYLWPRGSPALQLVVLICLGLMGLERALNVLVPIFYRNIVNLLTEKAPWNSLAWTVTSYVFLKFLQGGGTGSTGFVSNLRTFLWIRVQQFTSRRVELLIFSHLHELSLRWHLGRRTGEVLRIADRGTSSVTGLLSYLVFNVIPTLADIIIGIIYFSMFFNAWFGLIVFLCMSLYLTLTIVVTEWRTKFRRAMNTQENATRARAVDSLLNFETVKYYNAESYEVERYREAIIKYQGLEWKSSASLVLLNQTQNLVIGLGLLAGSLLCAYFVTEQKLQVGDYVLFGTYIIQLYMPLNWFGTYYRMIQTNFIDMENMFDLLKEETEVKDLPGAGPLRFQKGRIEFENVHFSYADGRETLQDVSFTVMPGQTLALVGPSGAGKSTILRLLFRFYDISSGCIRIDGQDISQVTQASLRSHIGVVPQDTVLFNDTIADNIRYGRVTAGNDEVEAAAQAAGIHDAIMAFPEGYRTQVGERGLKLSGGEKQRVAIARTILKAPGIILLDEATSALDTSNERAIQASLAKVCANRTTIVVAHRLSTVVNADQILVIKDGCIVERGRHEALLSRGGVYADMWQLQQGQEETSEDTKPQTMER
Beta-2 adrenergic receptor (Homo sapiens), sequence (P07550 whole entry, looked up): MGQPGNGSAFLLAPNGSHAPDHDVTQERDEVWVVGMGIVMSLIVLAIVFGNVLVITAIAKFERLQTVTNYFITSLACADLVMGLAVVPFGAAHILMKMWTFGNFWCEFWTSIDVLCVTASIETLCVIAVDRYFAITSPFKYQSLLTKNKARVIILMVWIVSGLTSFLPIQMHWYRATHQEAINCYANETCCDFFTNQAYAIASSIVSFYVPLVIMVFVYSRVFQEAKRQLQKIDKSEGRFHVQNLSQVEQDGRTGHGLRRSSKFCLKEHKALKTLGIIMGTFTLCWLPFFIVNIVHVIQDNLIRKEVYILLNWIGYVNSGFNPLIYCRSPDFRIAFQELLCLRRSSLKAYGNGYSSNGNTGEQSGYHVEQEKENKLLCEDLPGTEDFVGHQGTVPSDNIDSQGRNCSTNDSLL

For `OC[C@@H](O)[C@@H](O[C@H]1O[C@H](CO)[C@@H](O)[C@H](O)[C@H]1O)[C@H](O)[C@@H](O)CO`, the percent of DMSO control GFP in assay [1] is 102% (inactive). For the same compound, the GFP response vs DMSO in [2] was 103% (inactive); in assay [4], 92% (inactive). The percent response of DMSO control in [3] was 88.4% (inactive). The GFP response, % of DMSO in [5] is 95% (inactive). In addition, the double positive events in [6] turned out to be 65%. Also, the vesicle binding response in assay [6] is 208% (inactive). The aptamer binding inhibition in assay [7] was 0% (inactive). Besides, the response in assay [8] is -1.29% (inactive); in assay [10], -1.56% (inactive). Moreover, the inhibition in assay [9] is 13.8% (inactive); in [13] it was -1% (inactive). The binding (% of control) in assay [11] was 102% (inactive). Also, the efflux inhibition (fraction of control) in assay [12] was 0.8 (active). Besides, in [14], the differentiation response was 20.8% (inactive).
Consider `Cn1c(=O)[nH]c(=O)c2c1ncn2CCN1CCOCC1`, for which, in assay [1], the percent of DMSO control GFP was 103% (inactive). Besides, the GFP response vs DMSO is 98.3% (inactive) in [2] and 82.2% (inactive) in assay [4]. The percent response of DMSO control in assay [3] was 96.6% (inactive). In addition, the GFP response, % of DMSO in assay [5] was 97.3% (inactive). This compound also came in with a double positive events in assay [6] of 63.6%. Also, in assay [6], the vesicle binding response was 288% (inactive). For the same compound, the figures for the inhibition in [15], in assay [9] and in assay [13] were -3.57% (inactive), -3.3% (inactive) and 16% (inactive), respectively. For the same compound, in assay [7], the aptamer binding inhibition was -4% (inactive). Also, the response is -4.41% (inactive) in assay [8] and 0.49% (inactive) in assay [10]. For the same compound, the binding (% of control) in assay [11] was 102% (inactive). In [12], the efflux inhibition (fraction of control) was 0.08 (inactive). Moreover, the differentiation response in assay [14] is 62.8% (active).
Regarding `Nc1nc2c(ncn2COCCO)c(=O)[nH]1`, the percent of DMSO control GFP in assay [1] is 78.1% (active). The GFP response vs DMSO in assay [2] is 123% (inactive); in [4], 74.8% (inactive); in assay [16] it was 100% (inactive); in [16] (setting [21]), 101%; in assay [16] (setting [22]), 100%; in [18] it was 99.5% (inactive). Further, in assay [3], the percent response of DMSO control is 103% (inactive). The values for the GFP response relative to DMSO in assay [17], in assay [17] (measured here: daughter cell gate response) and in assay [17] (measured here: mother cell gate response) were 101% (inactive), 97.9% and 100%, respectively. Also, the values for the GFP response, % of DMSO in [19], in [19] (setting [21]) and in assay [19] (setting [22]) were 101% (inactive), 104% and 100%, respectively. The compound further registered a double positive events in [6] of 63.1%. Also, in assay [6], the vesicle binding response was 154% (inactive). In addition, the results for the inhibition in assay [15], in assay [9] and in assay [13] were 16.2% (inactive), -5.88% (inactive) and 0% (inactive), respectively. In addition, the superoxide response (% of plate) in assay [20] is 83.2% (inactive). The aptamer binding inhibition in assay [7] was 6% (inactive). Moreover, the values for the response in assay [8] and in assay [10] were -6.98% (inactive) and 0.6% (inactive), respectively. The binding (% of control) in [11] was 107% (inactive). In addition, the efflux inhibition (fraction of control) in assay [12] was -0.09 (inactive). For the same compound, the differentiation response in assay [14] was -4.91% (inactive).
`COc1ccc(NC(=O)C2C(=O)N(CCO)C3(C)CC2c2ccccc2O3)cc1` (centres undefined): in assay [1], the percent of DMSO control GFP was 99.6% (inactive). Moreover, the GFP response vs DMSO in assay [2] was 106% (inactive); in assay [4], 79.8% (inactive). For the same compound, in [3], the percent response of DMSO control is 104% (inactive). The compound further came in with a double positive events in assay [6] of 70.2%. Besides, the vesicle binding response in assay [6] was 158% (inactive). In addition, the inhibition in [15] was 5.49% (inactive); in [9], 6.58% (inactive); in [13] it was 13% (inactive). In addition, the superoxide response (% of plate) in assay [20] was 96.6% (inactive). The aptamer binding inhibition in assay [7] is 3% (inactive). The response in [8] is -2.11% (inactive); in [10] it was -0.98% (inactive). Besides, the binding (% of control) in [11] was 107% (inactive). Also, in [12], the efflux inhibition (fraction of control) is -0.46 (inactive). The differentiation response in assay [14] was 5.73% (inactive).
Turning to `COc1ccc(C(=O)Nc2ccccc2C(=O)NCCCn2ccnc2)cc1`, the percent of DMSO control GFP in assay [1] was 91.3% (inactive). Besides, the GFP response vs DMSO was 115% (inactive) in assay [2] and 75.4% (inactive) in assay [4]. Moreover, the percent response of DMSO control in assay [3] was 93.9% (inactive). The double positive events in assay [6] was 59.2%. In addition, the vesicle binding response in assay [6] was 82.8% (inactive). For the same compound, the inhibition in [15] is 1.61% (inactive); in assay [9] it was 7.74% (inactive); in assay [13] it was 12% (inactive). Further, the superoxide response (% of plate) in [20] was 101% (inactive). Further, the aptamer binding inhibition in assay [7] is 5% (inactive). The figures for the response in assay [8] and in assay [10] were -7.51% (inactive) and -1.7% (inactive), respectively. Besides, in assay [11], the binding (% of control) was 104% (inactive). In addition, in [12], the efflux inhibition (fraction of control) was 0.23 (inactive). Besides, the differentiation response in assay [14] is -4.91% (inactive).
